Source: the supplement of paper PMC12636033
± gives the standard deviation of the averaged measurements. Whole data set: some 33,000 sequences, median “E-score (rank enrichment, -0.5 to 0.5)” near -0.0075, cut for the highest 2% near 0.23. What follows is part of a selection rich in the highest values, with near analogues and random picks from the rest.

Each sequence was assayed on WT Max(13-93) synthetic (M65Nle) (assay: PBM 8-mer E-score (E-score (rank enrichment, -0.5 to 0.5)); higher = stronger preferential binding).
Protocol: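 Protein binding microarray (universal PBM chip covering all 10-mers in fixed probe flanks) with chemically synthesized human Max(13-93) bHLH-LZ analogs (not full-length Max) bearing noncanonical residues (hArg, Tha, Aib, Nle at 65) and aromatic Cys staples. Read-out per 8-mer (and its reverse complement): E-score (rank-based enrichment, -0.5 to 0.5) and Z-score of median probe intensity.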

| Sequence | PBM 8-mer E-score |
| --- | --- |
| TACGTATA | 0.094 ± 0.091 |
| AGATGTAT | 0.158 ± 0.0099 |
| ATAACACA | 0.181 ± 0.095 |
| ACATGCGA | 0.141 ± 0.025 |
| ACTACACG | 0.139 ± 0.041 |
| CTATAAAA | 0.0799 ± 0.029 |
| GCACGCGC | 0.171 ± 0.025 |
| AATGTAAA | 0.278 ± 0.0039 |
| CCCATGCG | 0.187 ± 0.058 |
| ACTGCATG | 0.0467 ± 0.031 |
| CCGTGATC | -0.0695 ± 0.058 |
| CCCACGGC | -0.024 ± 0.17 |
| GGGCCATA | 0.00373 ± 0.018 |
| CCACGAGA | 0.0679 ± 0.15 |
| CCCCTATC | -0.00604 ± 0.055 |
| CCATATGC | 0.112 ± 0.14 |
| ATACCACA | 0.159 ± 0.0088 |
| ATTAAAGC | 0.133 ± 0.061 |
| ATTACATA | 0.24 ± 0.039 |
| AAGTGCCT | -0.106 ± 0.055 |
| ATCATATA | 0.204 ± 0.012 |
| CATAAAAA | 0.213 ± 0.085 |
| AACGCGTA | 0.0664 ± 0.023 |
| ACCAATCG | 0.0164 ± 0.0081 |
| CACCTTCA | -0.109 ± 0.0089 |

| Sequence | PBM 8-mer E-score |
| --- | --- |
| AAACAAAG | 0.114 ± 0.032 |
| AAGACACG | 0.246 ± 0.021 |
| ATATTATG | 0.242 ± 0.0093 |
| GCGGCAAC | -0.106 ± 0.026 |
| AATTATGT | 0.178 ± 0.038 |
| ATAAAACG | 0.163 ± 0.16 |
| AAATCGAT | -0.116 ± 0.11 |
| CACATGAG | 0.0368 ± 0.07 |
| CCATCCAC | 0.155 ± 0.16 |
| AAGAAGGG | 0.213 ± 0.0093 |
| CAAGCATG | 0.24 ± 0.053 |
| GACTTCTA | -0.0184 ± 0.13 |
| GAATAGGC | 0.113 ± 0.015 |
| ATATACAC | 0.161 ± 0.055 |
| CAGACATC | -0.0722 ± 0.089 |
| CCTAAGCG | -0.0916 ± 0.0045 |
| CGACTTAG | -0.0474 ± 0.049 |
| ATATTAGA | 0.172 ± 0.004 |
| CACGCGAA | 0.0737 ± 0.06 |
| ATACTAAA | 0.236 ± 0.0049 |
| ATTAACAC | 0.247 ± 0.019 |
| CGATATAA | 0.281 ± 0.046 |
| CCGAGCGG | -0.0233 ± 0.11 |
| AACCACTT | 0.109 ± 0.14 |
| CGTGTAAC | 0.276 ± 0.013 |

| Sequence | PBM 8-mer E-score |
| --- | --- |
| CCTAACAA | 0.11 ± 0.026 |
| TGTTTTAA | 0.115 ± 0.0028 |
| ACCTTTTA | 0.027 ± 0.18 |
| CTCATAGA | -0.0903 ± 0.024 |
| AACAGCCA | 0.0334 ± 0.032 |
| CCGTCTAC | 0.0424 ± 0.084 |
| TGATATAA | 0.155 ± 0.021 |
| ACTACACA | 0.306 ± 0.067 |
| ATATAAGA | 0.257 ± 0.1 |
| AAGCAGGC | -0.0736 ± 0.011 |
| AATTAATT | 0.262 ± 0.088 |
| CCGTTATA | 0.132 ± 0.018 |
| AAATGTAC | 0.268 ± 0.026 |
| ATGATGCC | -0.00394 ± 0.018 |
| CTCGTGCA | 0.134 ± 0.097 |
| GATGCACA | -0.00554 ± 0.026 |
| ACAAATGG | 0.196 ± 0.099 |
| CGGCAGTA | -0.142 ± 0.064 |
| GCAGGATA | -0.184 ± 0.065 |
| AACGTGAA | -0.0163 ± 0.062 |
| ATATATCA | 0.19 ± 0.073 |
| CACATGGG | 0.276 ± 0.0049 |
| ACGTGGGG | 0.164 ± 0.08 |
| CCTAATAA | 0.166 ± 0.01 |
| AGCGACAT | 0.113 ± 0.056 |

| Sequence | PBM 8-mer E-score |
| --- | --- |
| AATATTAA | 0.263 ± 0.014 |
| CGCACAGA | -0.00527 ± 0.17 |
| CCACGAGC | -0.0509 ± 0.015 |
| CGTGTGTA | 0.24 ± 0.067 |
| GAAATCAA | 0.138 ± 0.029 |
| CGGGGTCC | -0.276 ± 0.066 |
| AATTAATC | 0.0672 ± 0.11 |
| GTGGTGCA | 0.0246 ± 0.1 |
| AATTCCCA | 0.282 ± 0.0091 |
| AGCATGCC | 0.12 ± 0.022 |
| ATTGTGCC | 0.174 ± 0.071 |
| CCTCAGGC | -0.057 ± 0.056 |
| ATGCGCCA | 0.123 ± 0.11 |
| CTGACACA | -0.0349 ± 0.034 |
| GAACCAAC | 0.0313 ± 0.051 |
| TAACGTGA | 0.125 ± 0.039 |
| TAAGATAA | 0.018 ± 0.049 |
| CTCAAGAG | -0.266 ± 0.032 |
| AAAAATAT | 0.256 ± 0.017 |
| ACGCGTAT | 0.108 ± 0.0066 |
| CAATGATC | -0.0206 ± 0.062 |
| ATCCTAAC | 0.133 ± 0.071 |
| CCGCACTC | -0.0409 ± 0.033 |
| ACGCCAGT | -0.159 ± 0.098 |
| CATGTAGA | 0.193 ± 0.018 |

| Sequence | PBM 8-mer E-score |
| --- | --- |
| TCTCGGAA | -0.232 ± 0.095 |
| AGGTAAGA | -0.0352 ± 0.073 |
| AGGTGTTA | 0.0454 ± 0.019 |
| AGTACACG | 0.233 ± 0.032 |
| GACGTCGC | -0.091 ± 0.13 |
| GTTAAGTA | 0.0433 ± 0.015 |
| ATTTTCTA | 0.24 ± 0.019 |
| ATCAGACG | -0.142 ± 0.13 |
| CACTCCAA | -0.103 ± 0.025 |
| ATATAAAT | 0.26 ± 0.013 |
| AGGGAGCC | -0.227 ± 0.056 |
| GCGCGCCC | 0.00746 ± 0.051 |
| ATCATTAG | 0.209 ± 0.02 |
| AACCATGT | 0.2698 ± 0.00089 |
| GTGGCTCA | -0.0168 ± 0.037 |
| GAAACGGC | 0.0668 ± 0.011 |
| ATTACATG | 0.223 ± 0.061 |
| ACATGTCG | 0.14 ± 0.052 |
| AAACACAC | 0.132 ± 0.011 |
| CAACGCAG | -0.158 ± 0.021 |
| ATGTTTAC | 0.243 ± 0.0084 |
| AACGATCC | -0.124 ± 0.023 |
| AAGGTCGG | -0.014 ± 0.081 |
| CACATGGC | 0.343 ± 0.039 |
| CAACAGGC | -0.126 ± 0.031 |

| Sequence | PBM 8-mer E-score |
| --- | --- |
| ATAAATAG | 0.18 ± 0.017 |
| CTACCTAA | 0.0741 ± 0.11 |
| CCGTGCAG | -0.0417 ± 0.026 |
| AGTATAAA | 0.109 ± 0.12 |
| CACACGAC | 0.13 ± 0.11 |
| AATAATGG | 0.044 ± 0.046 |
| ATGTTCCC | 0.0189 ± 0.083 |
| CATGTGGC | 0.3003 ± 0.0019 |
| CCGCTGAC | -0.231 ± 0.04 |
| ACCATATA | 0.248 ± 0.043 |
| GAATAACA | 0.242 ± 0.094 |
| TCATATAA | 0.15 ± 0.064 |
| ACACCGCA | -0.148 ± 0.046 |
| CGTGGCTA | 0.193 ± 0.013 |
| AGGGTTTA | 0.152 ± 0.0074 |
| AATGCACA | 0.128 ± 0.055 |
| ACATGTAT | 0.341 ± 0.019 |
| GACATGGA | -0.0676 ± 0.069 |
| TAGATTGA | -0.00515 ± 0.13 |
| GCGTGATA | 0.157 ± 0.0055 |
| CCAACTTC | 0.0001 ± 0.0037 |
| CAATCACA | 0.247 ± 0.019 |
| CATTCGCG | 0.0727 ± 0.022 |
| CCGGCCCA | -0.197 ± 0.085 |
| CACATACA | 0.00143 ± 0.16 |

| Sequence | PBM 8-mer E-score |
| --- | --- |
| GTGGGGAA | 0.205 ± 0.11 |
| CCTTTGCG | 0.00668 ± 0.0019 |
| GCTCACTA | 0.105 ± 0.0026 |
| TAGGTGCA | 0.0931 ± 0.075 |
| GGACCTCC | -0.149 ± 0.028 |
| AACACATA | 0.263 ± 0.084 |
| ACACGTGC | 0.4859 ± 0.0013 |
| ACACGCGT | 0.325 ± 0.013 |
| ATCGTCTG | -0.0768 ± 0.04 |
| CACATATA | 0.301 ± 0.098 |
| TGCTACCA | 0.081 ± 0.0046 |
| AAACCCTG | 0.124 ± 0.14 |
| TGACAACA | 0.0331 ± 0.06 |
| CAACGTGG | 0.172 ± 0.03 |
| ACGTGCCC | 0.247 ± 0.032 |
| CTTACTCA | 0.0397 ± 0.06 |
| CCTAGAAC | -0.0877 ± 0.0018 |
| ATTATCCC | 0.073 ± 0.014 |
| AAGTGATG | 0.0833 ± 0.02 |
| TACACATA | 0.213 ± 0.083 |
| GATAAAAC | 0.141 ± 0.1 |
| AGAGGACA | -0.0937 ± 0.095 |
